The text below walks through data of ChEMBL document CHEMBL4513216, “Probing the Open Global Health Chemical Diversity Library for Multistage-Active Starting Points for Next-Generation Antimalarials” (ACS Infect Dis, 2020).

The structures appear in SMILES notation. In all, about 65,000 compounds went through this assay and about 2,100 (3.2%) showed an effect of 50% or more. The median lay at about -52%. The sample as a whole holds a higher share of strong results than the screen did.

This test has as its system Plasmodium falciparum. The test is described as follows: Screen against P. falciparum Asexual Blood Stage (ABS), at 5uM. The conditions noted are these: tested at 5 uM. It is filed as functional, Dd2.
On to `c1cnc(N2CC[C@@H]3CN(Cc4ccncc4)CCO[C@@H]3C2)nc1`, for which the INHIBITION is -103%.
Next, `O=C(c1nc(=O)[nH]c2ccccc12)N1CCCC2(CCNC2)C1` (stereo unspecified): -74.6%; `CN(Cc1ccccc1)c1ncccc1CNC1CCC1`: 71.1%; `Cc1ccnc(CC(C)N(C)Cc2ccc3c(c2)CCO3)c1` (stereo unspecified): -33.2%.
Under `CC1=N[C@@]2(CC[C@@H]3CN(Cc4ccccc4C)C[C@@H]32)C(=O)N1CC1CC1` stands 85.1%; under `Cc1cc(C)c(CNc2ncnc3ccsc23)c(=O)[nH]1`, -52%; under `COC[C@H]1CCC[C@]12CN(Cc1cccc(C)n1)CCO2`, -25.5%.
On to `Cc1noc(C)c1CN1CC[C@H]2C[C@@H](c3ccncn3)O[C@@H]2C1`, for which the INHIBITION is -98.1%.
Under `CC(Cc1ccc(Cl)cc1)N(C)C(=O)NCCS(C)(=O)=O` (stereo unspecified) stands -65.7%.
For the compound `CC(C)(C)C(=O)NS(=O)(=O)c1ccc(C#N)c(C(F)(F)F)c1`, the INHIBITION was -87.2%.
Under `CCN1CCC2(CC1)CC(Nc1ncccn1)CO2` (stereo unspecified) stands -11%; under `Cc1nnc(NC(=O)CN2CCCC(c3ccn[nH]3)C2)s1` (stereo unspecified), 85.8%; under `CN(C[C@H]1CN2CC[C@H]1C[C@@H]2CNC(=O)c1ccco1)c1ccccc1`, 71.2%.
Next, `COCCN1CCC12CCN(c1ncccn1)C2` (stereo unspecified): -86.1%.
Under `O=C1[C@H]2CN(Cc3ccc(F)cc3)C[C@H]2CN1c1cncnc1` stands 2.38%.
With `Cn1ccnc1CN1CCN2C[C@H](OCc3cccnc3)C[C@H]2C1`, the INHIBITION is -52.6%.
For `COc1cccc(CC(C)NCC(=O)Nc2ccccc2C)c1` (stereo unspecified), the INHIBITION is recorded as -75%.
Under `Cc1ccc(C(=O)N2C[C@H](N3CCOCC3)[C@@H]3OCCC[C@@H]32)cn1` stands -62.2%.
Consider `CO[C@H]1CNC[C@@H]1NC(=O)c1cc(C)nc2c(C)cc(C)cc12`, for which the INHIBITION is reported as 75.1%.
Under `Cc1noc(C)c1CN(C)C(=O)C1CCCCN1CC(C)C` (stereo unspecified) stands 21.5%.
Turning to `O=C(COc1cccc(F)c1)N1C[C@@H](O)[C@H](N2CCCC2)C1`, the INHIBITION is given as -133%.
Turning to `CC(C)Nc1cc(-c2c[nH]nc2C2CCN(C(=O)C3CCC3)C2)ccn1` (stereo unspecified), the INHIBITION is on record as 83.7%.
Next, `Cc1ccc(C(=O)N2C[C@@H]3CCN(C(C)C)C[C@@H]3C2)cn1`: -25%.
On to `CN1CCCC(c2cncc(-c3cccc(C(F)(F)F)c3)n2)C1` (stereo unspecified), for which the INHIBITION turned out to be 77.3%.
Under `CC(N)Cc1ccccc1Sc1ccc(O)cc1` (stereo unspecified) stands 72.4%.
Regarding `Cc1cccc(CN2C[C@@H](NC(=O)C3CCC3)[C@H]3COC[C@H]32)n1`, the INHIBITION is recorded as -50.1%.
Next, `C[C@@H]1CN(C2CCOCC2)C[C@]12CCN(c1cccnc1)C2=O`: -104%.
Consider `CN(Cc1cccnc1)[C@@H]1CN(CC2CC2)[C@@H]2CCCO[C@H]12`, for which the INHIBITION is listed as -1.12%.
Next, `CN1CCN(C[C@@H]2OC[C@H]3CN(Cc4ccncc4)CC[C@H]32)CC1`: -51.3%.
Under `CCN1C[C@H]2CCN(Cc3ccncc3)C(=O)[C@@H]2C1` stands -66.4%.
Under `Cn1cc(CN2CCCC(CCc3ccc(F)c(F)c3)C2)cn1` (stereo unspecified) stands 71.2%; under `CN(Cc1nc2ccsc2c(=O)[nH]1)C[C@@H]1CCCN2CCCC[C@H]12`, -20.7%.
As to `O=C(c1ncccn1)N1C[C@@H]2CN(CC3CC3)CCO[C@@H]2C1`, the INHIBITION is given as -14.4%.
Next, `Cc1c(C2SCC(=O)Nc3c2c(O)nn3C2CCCCC2)cnn1C` (stereo unspecified): -53.5%; `CCc1[nH]c2c(CNc3nc(C)cc(NC)n3)cc(C)cc2c1C`: 89%.
In the case of `COc1ccccc1OCCN(C)c1cc(C)nc(N)n1`, the INHIBITION stood at 70.2%.
Under `COc1ccc(F)cc1C(=O)C1CCCN(Cc2cnc(C)s2)C1` (stereo unspecified) stands -29%; under `CCN1CCC2(CC1)NC(=O)c1cc(Br)ccc1-n1nnnc12`, -47.7%; under `CN(C)Cc1cncc2c1CCN(C1CCOCC1)C2`, -179%.
Regarding `Cc1ccc(C2(CN(C)Cc3sccc3C)CCNCC2)nc1`, the INHIBITION turned out to be 77.4%.
Under `COc1cccc(Cn2cc(C3=CCN(CCO)CC3)cn2)c1` stands 54.2%.
Under `CNC(=O)CN1C(=O)CCC12CCCN(Cc1ccccn1)C2` (stereo unspecified) stands -14.2%; under `O=C(NC1CCC1)[C@H]1C[C@H]2NCCO[C@@H]2C1`, -269%.
Under `CN1CCCC(Cc2nccnc2Cl)CC1` (stereo unspecified) stands 5.74%; under `c1cncc(OC[C@]23COC[C@H]2CN(Cc2nccs2)C3)c1`, -94.4%; under `c1cncc(COC[C@H]2CC[C@H]3[C@H](CCN3Cc3cccs3)O2)c1`, -174%.
Consider `O=C1CCC2(CCCN(C(=O)c3ccco3)CC2)N1` (stereo unspecified), for which the INHIBITION came out at 40.8%.
Under `Cc1nnc(N2CC[C@@H](OCC3CC3)[C@@H](Cc3ccccc3)C2)s1` stands 84.8%; under `CCn1ccnc1CN1CCCC1C(=O)Nc1nccs1` (stereo unspecified), 85%.
Next, `Cc1cccc(N2CCC(NC(C)c3cccs3)CC2)n1` (stereo unspecified): -22.7%; `CC(=O)N1CCC2(CC1)c1ncc(-c3cccnc3)n1CCN2C`: -45.5%.
Consider `Cn1ccnc1C(O)(CCNCc1ccc(Cl)o1)C(F)(F)F` (stereo unspecified), for which the INHIBITION was 71.1%.
Under `COc1ccccc1CC(=O)N1CCN(Cc2ccco2)C[C@@H]1C` stands -101%; under `c1cnc(N2CCC3(CCCN(CC4CC4)C3)CC2)nc1`, 41.7%.
Next, `CN1CCCC(c2cncc(C(=O)NCc3ccccc3Cl)n2)C1` (stereo unspecified): 72.4%.
In the case of `CCN1CCCC12CCCN(c1ncccn1)C2` (stereo unspecified), the INHIBITION was found to be -31.8%.
Consider `CCN1CCN(C)C(=O)C12CCN(C(=O)Cc1ccccn1)CC2`, for which the INHIBITION is recorded as -113%.
Take `CC(C)(C)C(=O)N1C[C@H](c2ccsc2)[C@H]2CN(C3CCCC3)CC[C@H]21`: the INHIBITION came to 72.6%.
Under `O=C(Cc1c[nH]c2ccccc12)N1CCC(Nc2ccccc2)CC1` stands -7.04%.
In the case of `COC[C@]12COC[C@H]1CN(Cc1cccnc1OC)C2`, the INHIBITION is recorded as -130%.
Next, `Cc1cc2nc(-c3cn(C4CCNCC4)nn3)[nH]c2cc1C`: 87.5%; `O=C(NC[C@H]1C[C@@H]2CCN1C[C@@H]2CN1CCCC1)c1ccco1`: -62.4%.
Under `CC(C)(C)c1cn2c(n1)C(CNCc1ccccn1)CCC2` (stereo unspecified) stands 92.9%; under `CCc1[nH]c(C2(N)CCCCC2)nc(=O)c1C`, -30.6%; under `c1cnc(N2CCCC3(CCN(CC4CC4)C3)C2)nc1` (stereo unspecified), 61.1%.
Next, `COc1ccc(C(=O)C2CCCN(CCc3ccccc3)C2)c(OC)c1` (stereo unspecified): 71.8%; `O=C(C1CCC1)N1CCN(Cc2cccnc2)[C@H]2CS(=O)(=O)C[C@H]21`: -17.6%; `c1cnc(N2CCC3(COCCN(CC4CCOCC4)C3)C2)nc1` (stereo unspecified): -26.6%.
For the compound `Cc1cc(CN2CCc3nc(N4CCOCC4)nc(O)c3CC2)c(C)s1`, the INHIBITION is 77.6%.
Under `c1cncc(-c2ccc3c(c2)CCC32CCN(Cc3ccco3)CC2)c1` stands 73.9%; under `c1cncc(OC[C@@]23CCC[C@@H]2CN(C2CCOCC2)C3)c1`, 3.99%.
`CO[C@@H]1CN(Cc2scnc2C)[C@@H]2CCCO[C@@H]21`: the INHIBITION was found to be -39.6%.
As to `Cc1ccc(N2C[C@@H]3OCCN(Cc4c(C)noc4C)[C@@H]3C2)nn1`, the INHIBITION was found to be 6.3%.
Next, `Cc1noc(C)c1CN1CC[C@H]2OCC[C@@]2(C(=O)N2CCCC2)C1`: -28.8%.
Next, `Cc1cc(CNC2(c3ccccc3)CCCCC2)no1`: 44.9%; `CN1CCN(c2ccccc2NC(=O)NCCc2ccccc2)CC1`: 83.9%; `CC1C(=O)Nc2cccnc2N1S(=O)(=O)c1ccc(C#N)c(Cl)c1` (stereo unspecified): -88.9%.
In the case of `Cc1c(C(=O)O)nnn1Cc1cccc(C(F)(F)F)c1`, the INHIBITION is -66.5%.
With `CC1CCN(CC(=O)N(Cc2ccccc2)Cc2nccs2)C1=O` (stereo unspecified), the INHIBITION is -96.3%.
Under `Cc1cc(C[C@@H]2CCC[C@H]2NCc2cc(C)c(O)c(C)c2)on1` stands 79.9%; under `c1cnc(N2CCOCC3(CN(Cc4cc[nH]n4)CCO3)C2)nc1` (stereo unspecified), -54.7%; under `COc1ccc(F)c(CN2CCCC(O)(CNC3CCCCC3)C2=O)c1` (stereo unspecified), 70.3%.
As for `Cc1ccccc1CN(CCN(C)C)Cc1ccc(S(C)(=O)=O)cc1`, the INHIBITION is 80.4%.
As for `O=C1NCC2(CCCN(Cc3ccncc3)C2)Oc2ccccc21` (stereo unspecified), the INHIBITION is -7.11%.
Under `c1ccc(COC[C@H]2CC[C@H]3[C@H](CCN3Cc3cccs3)O2)nc1` stands -43.6%; under `Cn1cc(N2C[C@@H]3CN(Cc4ccccn4)C[C@@H]3C2=O)cn1`, -120%; under `O=C(N1CCCO1)[C@@]12CCO[C@@H]1CCN(Cc1cccnc1)C2`, -54.2%.
Next, `CCN1CCC2(COCc3cnc(-c4cccnc4)nc32)C1` (stereo unspecified): -76.4%.
Under `Cc1ccc(CNC2CCN(CCc3ccncc3)CC2)cc1C` stands 86.9%.
On to `CC(C)c1nn(C)c(Cl)c1CNCC(O)c1cccc(F)c1` (stereo unspecified), for which the INHIBITION was 82.4%.
Under `O=C(C1CCCC1)N1C[C@H]2CNC[C@H]2C1` stands -5.05%; under `Cc1cc(CN2C[C@@H]3COC[C@]3(c3nnc(C)o3)C2)no1`, -26.2%.
Under `COc1cccc(S(=O)(=O)N2C[C@@H](N(C)C)[C@H](C(C)C)C2)c1` stands 72.2%; under `O=C1N(c2cncnc2)CCC12CCCN(Cc1ccccn1)C2` (stereo unspecified), -36.2%.
Next, `CN(C)c1nc(N)nc(CN2CCC(c3ccccc3)CC2)n1`: 80.4%; `Cn1cc(CN2C[C@H]3CCC[C@@H](CNc4ncccn4)[C@H]3C2)cn1`: -87.3%; `NCC1[C@H]2CN(CCc3ccccc3)C[C@@H]12` (stereo partly specified): 86.8%.
As for `OC(COCc1ccc(Cl)cc1)CN1CCC(c2ccn[nH]2)CC1` (stereo unspecified), the INHIBITION was 70.9%.
Next, `CN(Cc1cccc(F)c1)C(=O)CN1CCCC1CCc1ccccc1` (stereo unspecified): 75%; `CC(C)CNC(=O)C1(Cc2ccccc2-c2cccs2)CCNC1` (stereo unspecified): 71.7%.
Next, `O=C1[C@H]2CN(Cc3ccccn3)C[C@H]2CN1c1ccsc1`: -16.2%.
